The structures appear in SMILES notation. Unmarked numbers belong to inactive results. The source made the active and inactive calls. Rule as the data show it: active = remaining activity below about 50%; inactive = the rest.

Sequence of Phospholipase D2 (Homo sapiens) (O14939 whole entry, looked up): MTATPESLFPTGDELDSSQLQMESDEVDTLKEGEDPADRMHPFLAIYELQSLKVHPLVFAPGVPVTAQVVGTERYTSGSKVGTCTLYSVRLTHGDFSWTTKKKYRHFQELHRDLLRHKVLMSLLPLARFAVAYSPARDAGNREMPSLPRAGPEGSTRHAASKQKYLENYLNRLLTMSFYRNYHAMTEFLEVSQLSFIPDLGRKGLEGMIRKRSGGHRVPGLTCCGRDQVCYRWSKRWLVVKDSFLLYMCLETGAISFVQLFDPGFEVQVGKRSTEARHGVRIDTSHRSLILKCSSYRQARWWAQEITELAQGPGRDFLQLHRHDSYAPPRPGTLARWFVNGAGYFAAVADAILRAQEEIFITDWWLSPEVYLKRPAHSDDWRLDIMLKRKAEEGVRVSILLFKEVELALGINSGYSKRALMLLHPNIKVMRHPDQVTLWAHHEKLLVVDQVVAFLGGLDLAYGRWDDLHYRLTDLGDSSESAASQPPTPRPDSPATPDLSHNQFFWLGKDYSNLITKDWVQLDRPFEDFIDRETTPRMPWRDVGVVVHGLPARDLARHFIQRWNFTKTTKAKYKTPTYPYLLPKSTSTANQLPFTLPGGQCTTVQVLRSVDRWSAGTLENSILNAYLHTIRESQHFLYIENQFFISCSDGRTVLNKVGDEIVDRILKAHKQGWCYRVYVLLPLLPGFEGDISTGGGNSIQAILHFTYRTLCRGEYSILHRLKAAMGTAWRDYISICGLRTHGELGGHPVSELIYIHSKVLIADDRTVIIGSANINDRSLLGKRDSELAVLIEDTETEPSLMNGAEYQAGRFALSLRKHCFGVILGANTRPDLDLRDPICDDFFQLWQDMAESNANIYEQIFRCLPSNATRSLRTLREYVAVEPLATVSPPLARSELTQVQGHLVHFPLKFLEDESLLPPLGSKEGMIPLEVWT
Sequence of Phospholipase D2 (Homo sapiens) (O14939 whole entry, looked up): as above

This experiment concerns the target Phospholipase D2 (Homo sapiens) (UniProt O14939). Put plainly: PLD2 inhibitors in cells, cell-based, HEK293, single concentration (AID 602143).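 Also: tested at 200 nM.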 To be noted: HEK293 cellular PLD2 activity, percent of control; stronger effect = lower value.
In the case of `C[C@H](CN1CCC2(CC1)CNc1ccccc12)NC(=O)c1cnc2ccccc2c1`, the remaining activity is 104%.

For the compound `C[C@@H](CN1CCC2(CC1)CN(S(C)(=O)=O)c1ccccc12)NC(=O)[C@H]1C[C@@H]1c1ccccc1`, the remaining activity is 109%.

As to `C[C@H](CN1CCC2(CC1)CNCc1ccccc12)NC(=O)c1cnc2ccccc2c1`, the remaining activity is 100%.

Take `O=C(NCCN1CCN(c2ccccn2)CC1)c1ccc(C(F)(F)F)cc1`: the remaining activity is 117%.

In the case of `O=C(c1ccc2ccccc2c1)N1CCC2(CC1)C(=O)NCN2c1ccccc1`, the remaining activity is 75.8%.

As to `O=C(NCCN1CCC(n2c(=O)[nH]c3ccccc32)CC1)c1cc2ccccc2c2c1ccc1ccccc12`, the remaining activity is 76.6%.

On to `O=C(NCCN1CCN(c2ccncc2)CC1)c1ccc(F)cc1`, for which the remaining activity was 102%.

`CCNC(=S)NCCN1CCC(n2c(=O)[nH]c3ccccc32)CC1`: the remaining activity is 78.2%.

As for `C[C@@H](CN1CCC(n2c(=O)[nH]c3cc(I)ccc32)CC1)NC(=O)c1ccc(Cl)cc1`, the remaining activity is 72.7%.

For the compound `O=C(NCCN1CCC(n2c(=O)[nH]c3ccc(F)cc32)CC1)c1ccc(Cl)c(Cl)c1`, the remaining activity was 0% (active).

For `O=C(NCCN1CCC(n2c(=O)[nH]c3ccccc32)CC1)N1c2ccccc2Sc2ccccc21`, the remaining activity is 111%.

Regarding `NC1(CN2CCC(c3nc4ccccc4[nH]3)CC2)CCCC1` (tested in a mixture with another compound), the remaining activity is 105%.

Consider `O=C(NCCN1CCN(c2ccccn2)CC1)c1ccc(Cl)cc1`, for which the remaining activity is 106%.

With `O=C(NCCN1CCN(c2ccncc2)CC1)c1ccc(F)cc1O`, the remaining activity was 112%.

In the case of `O=C(NCCN1CCN(c2ccncc2)CC1)c1c2ccccc2cc2ccccc12`, the remaining activity is 127%.

For the compound `C[C@@H](CN1CCC(n2c(=O)[nH]c3ccccc32)CC1)NC(=O)COc1ccccc1`, the remaining activity is 88.2%.

For `C[C@@H](CN1CC=C(n2c(=O)[nH]c3ccccc32)CC1)NC(=O)c1ccc2ccccc2c1`, the remaining activity is 15.3% (active).

For the compound `O=C(C1C[C@@H]1c1ccccc1)N1CCC(n2c(=O)[nH]c3cc(Cl)ccc32)CC1` (stereo partly specified), the remaining activity was 72.5%.

`Cc1cccc(NC(=S)NCCN2CCC(n3c(=O)[nH]c4ccccc43)CC2)c1`: the remaining activity was 113%.

As to `C[C@@H](CN1CCC(n2c(=O)[nH]c3ccc(F)cc32)CC1)NC(=O)c1ccc(F)c(F)c1`, the remaining activity was 52.6%.

For `O=C(NCCN1CCN(c2ccncc2)CC1)c1cc2cc(F)ccc2[nH]1`, the remaining activity is 65.5%.

As to `C[C@@H](CN1CCC(n2c(=O)[nH]c3ccccc32)CC1)NC(=O)CSc1ccccc1`, the remaining activity is 86.7%.

As for `O=C(NCCN1CCC2(CC1)CNCc1ccccc12)c1ccc2ccccc2c1`, the remaining activity is 103%.

For the compound `CS(=O)(=O)N1CC2(CCN(CCNC(=O)c3ccc4ccccc4c3)CC2)c2ccccc21`, the remaining activity is 84.2%.

With `O=C(NCCN1CC=C(n2c(=O)[nH]c3ccccc32)CC1)C1CC1c1ccccc1` (stereo unspecified), the remaining activity was 28.2% (active).

Consider `CC(C)[C@@H](CN1CCC(n2c(=O)[nH]c3ccccc32)CC1)NC(=O)c1ccc2ccccc2c1`, for which the remaining activity is 73.3%.

As for `O=C(c1ccc(Cl)cc1)N(CCN1CCC(n2c(=O)[nH]c3ccccc32)CC1)C(=O)c1ccc(Cl)cc1`, the remaining activity is 94.2%.

As for `C[C@@H](CN1CCC(n2c(=O)[nH]c3ccccc32)CC1)NC(=O)c1ccco1`, the remaining activity is 97.1%.

In the case of `O=C(NCCN1CC=C(n2nnc3cc(C(F)(F)F)ccc32)CC1)c1cnc2ccccc2c1`, the remaining activity was 114%.

Take `CC(C)[C@@H](CN1CCC(n2c(=O)[nH]c3ccccc32)CC1)NC(=O)c1cc2cc(F)ccc2[nH]1`: the remaining activity was 79.5%.

`O=c1[nH]c2ccccc2n1C1CCN(CCNS(=O)(=O)c2cc(Cl)ccc2Cl)CC1`: the remaining activity was 68.8%.

With `C[C@@H](CN1CCC(n2c(=O)[nH]c3ccccc32)CC1)NC(=O)c1cccnc1`, the remaining activity is 97.3%.

As to `Nc1ccc(C(=O)NCCN2CCC(n3c(=O)[nH]c4ccccc43)CC2)cc1OC(F)(F)F`, the remaining activity was 76.5%.

For `O=c1[nH]c2ccccc2n1C1CCN(CCNS(=O)(=O)c2ccc([N+](=O)[O-])cc2)CC1`, the remaining activity is 80.3%.

Regarding `O=C(NCCN1CCC(c2nc3ccccc3[nH]2)CC1)C1CC1c1ccccc1` (stereo unspecified), the remaining activity was 95.6%.

On to `COc1cc(C(=O)NCCN2CCN(c3ccncc3)CC2)ccc1N`, for which the remaining activity was 130%.

For the origin of these results see PubChem BioAssay AID602143 (Vanderbilt Specialized Chemistry Center, 2011).
